According to PubChem BioAssay (NCI):
About 79,000 compounds went through this panel and 15% of them were active in at least one assay; those are over-represented in the sample as a whole. A number with no mark means an inactive call. Activity calls are given as the source filed them. Cut-off read from the data, not from the text of the source: active = growth inhibition above about 70%; inactive = the rest.

Legend:
[1] = NCI Yeast Anticancer Drug Screen. Data for the rad50 strain (AID 155);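 note: 0% = growth of vehicle-only cultures of the same strain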; settings: S. cerevisiae rad50 strain growth inhibition; at 50.0 µM; stronger effect = higher value
Method in brief: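 DNA repair mutant yeast, compound exposure, growth read-out; inhibition is taken relative to vehicle.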

[2] = NCI Yeast Anticancer Drug Screen. Data for the mec2-1 strain (AID 157); settings: S. cerevisiae mec2-1 strain, at 50.0 µM, stronger effect = higher value
Method in brief: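 Test agents were screened against the mec2-1 yeast strain, with defined DNA repair or cell cycle alteration. Growth was scored as inhibition against vehicle-only controls.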

[3] = NCI Yeast Anticancer Drug Screen. Data for the sgs1 mgt1 strain (AID 161);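 note: 0% = growth of cultures given vehicle only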; settings: S. cerevisiae sgs1 mgt1 strain, at 50.0 µM, stronger effect = higher value
Method in brief: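 Inhibition of yeast growth, normalised to vehicle-treated controls, is reported for a strain bearing genetic alterations in DNA damage repair.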

[4] = NCI Yeast Anticancer Drug Screen. Data for the cln2 rad14 strain (AID 165);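 note: 0% = growth equal to vehicle treated cultures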; settings: S. cerevisiae cln2 rad14 strain, at 50.0 µM, stronger effect = higher value
Method in brief: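 Growth of compound-exposed yeast (cln2 rad14 genotype) measured and expressed as inhibition relative to vehicle.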

[5] = NCI Yeast Anticancer Drug Screen. Data for the bub3 strain (AID 167); settings: S. cerevisiae bub3 mutant strain, at 50.0 µM, stronger effect = higher value
Method in brief: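 In this screen, a yeast mutant lacking normal mitotic checkpoint function is challenged with compound. Relative growth versus vehicle gives the inhibition value.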

[6] = NCI Yeast Anticancer Drug Screen. Data for the mlh1 rad18 strain (AID 175); settings: S. cerevisiae mlh1 rad18 strain growth inhibition; at 50.0 µM; stronger effect = higher value
Method in brief: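 In this whole-cell yeast screen, a strain with altered DNA damage repair is challenged with compound, and its growth is measured against matched vehicle-treated controls.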

| SMILES | growth inhibition [1] | growth inhibition [2] [%] | growth inhibition [3] | growth inhibition [4] | growth inhibition [5] [%] | growth inhibition [6] [%] |
| --- | --- | --- | --- | --- | --- | --- |
| NC(CSS(=O)(=O)O)=NCC1CC2CCC1C2 (stereo unspecified) | 3.25% | 6.2 | -3.85% | 6.95% | 4.4 | 12.3 |
| COc1ccc(NC(=O)C(=O)Cc2ccc([N+](=O)[O-])c([N+](=O)[O-])c2CC(=O)C(=O)Nc2ccc(OC)cc2OC)c(OC)c1 | 0.35% | -36.1 | -44% | 17.8% | 6.15 | 8.05 |
| Cc1cc2oc(C)c(S(=O)(=O)NC(=O)Nc3ccc(Cl)cc3)c(=O)c2c(=O)o1 | -2.85% | -0.45 | -2.5% | 3.55% | 12.2 | -2.8 |
| [N-]=[N+]=Nc1ccc(NCCCCCC(=O)ON2C(=O)CCC2=O)c([N+](=O)[O-])c1 | 72% (active) | 9.25 | 77.7% (active) | 19.4% | 4.7 | 67 |
| Cc1ccc(C2=Nn3c(nc4sc(C)c(C)c4c3=O)SC2)cc1 | -27.9% | -3.25 | -23.1% | 6.15% | -22.1 | -10.6 |
| CNC(=O)C1CCC(CC2CCCCC2)CC1 (stereo unspecified) | 45.4% | 49.5 | 77.1% (active) | 11.2% | 42.8 | 38.5 |
| Cc1cc(OCCOc2ccc(N)cc2)ccc1N1C(N)=NC(N)=NC1(C)C | -1.5% | 12.7 | 6.65% | 83.2% (active) | 1.45 | -3 |
| CN1C2=C(CC3=C1CC(C)(C)CC3=O)C(=O)CC(C)(C)C2 | -18.6% | -12.9 | -20.1% | -4.25% | -27.6 | -34.7 |
| ClC1=C(Cl)C2(Cl)C=CC1(Cl)C2 | 4.05% | -3.05 | 4% | -14.2% | 1.9 | 6.6 |
| CCOc1ccc(N2N=C(C)CCC2=O)cc1 | 6.2% | 1.9 | 5.15% | -10.6% | 6.15 | 0.2 |
| CC1=CCC(=O)[C@]2(C)C(CC(=O)O)[C@]3(C)C4=C(C)C(c5ccoc5)C[C@@H]4O[C@@H]3[C@H](O)[C@@H]12 (stereo partly specified) | 26.5% | -9.6 | 9.65% | 41% | -1.2 | -67.8 |
| NC(N)=N/N=C(/c1nc2ccc([N+](=O)[O-])cc2[nH]c1=O)C(O)c1ccco1 (stereo unspecified) | 10.1% | -25 | 0.25% | 5.95% | -15.3 | 1.7 |
| C1CC[N+]2(CC1)CCCCC2 | 0.1% | 9.4 | -0.55% | 14.2% | 23.1 | -0.45 |
| ONc1ncnc2nc[nH]c12 | -8.65% | 5.4 | 3.8% | -1.65% | -2.45 | -11.3 |
| COC(=O)/C=C/C(=O)OC | 9.75% | 14.4 | 19.4% | 9.3% | 9.45 | 6.6 |
| O=S(CC(O)(c1ccccc1)c1ccccc1)c1ccccc1 (stereo unspecified) | 6.55% | 14.4 | 18% | 36.2% | 30.9 | 23.5 |
| N#Cc1c(O)c(-c2ccccc2)c(=O)n2c1[nH]c1ccccc12 | -11.7% | -9.9 | -13.6% | 14.9% | 2.6 | -12.3 |
| Cc1c(Cl)cccc1NC(=O)OC/C=C/c1ccccc1 | 3.2% | 33.2 | 14.8% | -9.35% | 5.6 | -10.9 |
| ClCCOc1ccc2ccccc2c1 | 13.4% | -6.1 | 0.55% | 4.05% | 0.5 | 12.1 |
| C=C1CCC1 | 1.05% | -11.5 | -14.7% | 10.6% | 6.05 | -3.35 |
| CC(=O)N(C)CCCCCCN(C)C(C)=O | 8.95% | 8.05 | 10.7% | 3.05% | 7.2 | 9.35 |

| SMILES | growth inhibition [1] | growth inhibition [2] [%] | growth inhibition [3] | growth inhibition [4] | growth inhibition [5] [%] | growth inhibition [6] [%] |
| --- | --- | --- | --- | --- | --- | --- |
| CC(C)N(C(=O)C12C3C4C5C3C1(C#N)C5C42)C(C)C (stereo unspecified) | 10.1% | 6.95 | 12.1% | 5.95% | 2.35 | -9.45 |
| O=C(/N=C1\N=Nc2nc(C(C(=O)c3cccc([N+](=O)[O-])c3Cl)c3nc4n(c3O)/C(=N/C(=O)Nc3ccc(Cl)cc3)N=N4)c(O)n21)Nc1ccc(Cl)cc1 (stereo unspecified) | 9.35% | -8.2 | 5.25% | -6.65% | 0.7 | 7.1 |
| COc1ccc(-c2cc(=O)c3cccc(CC(=O)O)c3o2)cc1 | 8.2% | 11.7 | -0.3% | 31.1% | 2.05 | 18.4 |
| CSCCC(NC(C)=O)C(C)=O (stereo unspecified) | 5.75% | -9.35 | -3.55% | -21.3% | -7.15 | 7.9 |
| N#Cc1c2c([nH]c(=O)c1C#N)CCCC2 | 15.5% | 10.5 | 3.2% | 9.15% | -8.75 | -23.1 |
| O=c1oc(-c2ccc(Cl)cc2Cl)nc2cc(Cl)ccc12 | 22.9% | -10.4 | 43.2% | 22.2% | 19.6 | 25.4 |
| CC1(C)[C@H](C(=O)O)N2C(=O)[C@@H](NC(=O)C(c3ccccc3)c3ccccc3)[C@H]2S1=O (stereo partly specified) | -53.5% | -8.25 | -10.4% | 3.65% | -3.9 | 4.85 |
| CCOC(=O)C1(C#N)C(C#N)(C#N)C1(C)CC (stereo unspecified) | 10.8% | -1.2 | 24.8% | -1.1% | 0.75 | -0.75 |
| COc1cccc(C2=CCCCCC2)c1OC | 1.15% | -12.8 | -9.45% | -23% | -15.9 | 4.3 |
| CN1CCCC(C(=O)O)(c2ccccc2)CC1 (stereo unspecified) | -17.3% | -5.95 | -19.2% | -35.2% | -14.7 | -24.1 |
| N#CCC(=O)N/N=C(\C(=O)Nc1ccc(Cl)c(Cl)c1)C1CN(c2ccccc2)N=C1N (stereo unspecified) | 24.4% | 6.9 | -11.8% | -44.4% | 0.45 | -8.4 |
| CC(C)(C)OC(=O)NC(CS(=O)(=O)O)C(=O)O (stereo unspecified) | -39.1% | -11.4 | -2.4% | 13.4% | 13 | -15.3 |
| C=CCn1c(NCCN(CC)CC)nc2ccc(Cl)cc2c1=O | 47% | 6.5 | 31.8% | 0.85% | 11.8 | 19.4 |
| COC(=O)c1ccccc1/C=C1\Cc2ccc3c(c2C1=O)CCCC3 | -30.9% | -52.6 | -18.9% | -7.4% | 5.6 | -25.2 |
| C[Si](C)(CNCCN)O[Si](C)(C)CNCCN | 6.3% | -18.8 | -3.3% | 13.1% | 5.9 | 13.3 |
| CCOC(CN(C)C)OCC | 8.6% | 6.95 | 4.1% | -18.2% | -5.8 | 5.7 |
| O=Nc1c(O)[nH]c2c(Cl)cccc12 | 0.1% | -10.2 | -15.2% | -20.4% | -18.2 | -5.25 |
| CC(C)CCCCC(C)(C)OC(=O)NC(N)=O | 7.25% | 2 | 12.2% | 17.1% | -17.6 | 9.85 |
| CCOC(=O)c1nnc2cc(-c3ccccc3)nn2c1C | 6.65% | 0.6 | 18.1% | 25.4% | 41.4 | 28.6 |
| N#CC(C(=O)O)C(c1cccc2ccccc12)c1cccc2ccc3ccccc3c12 (stereo unspecified) | 51% | -2.3 | 27.1% | -4.35% | 7.05 | 13.8 |
